Test [1] addresses Estrogen receptor (Homo sapiens) (UniProt P03372). The test is described as follows: qHTS assay for small molecule agonists of estrogen receptor alpha signaling (AID 588514).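 Also: 0% = vehicle only and 100% = reference agonist; nearly all actives have a fitted effect of over 70% in size.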 The gist of the method:
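Cells were plated at 5000/well, incubated 4 hrs at 37 C, dosed with compound titration series, incubated 18 hrs at 37 C, loaded with CCF4 dye for 2 hrs at RT, then fluorescence was read.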
On the technique in general: Quantitative high-throughput screening tests each substance at several concentrations.

For test [2], the target named is Glucocorticoid receptor (Homo sapiens) (UniProt P04150). The test can be described thus: qHTS assay for small molecule agonists of glucocorticoid receptor signaling (AID 588532; active = well fitted curve in the direction sought with a large enough effect in the signal ratio, with a control signal flat; the % refers to the signal ratio;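 also: 100% = dexamethasone at 0.1 µM and 0% = DMSO only wells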). The note with it: HeLa MMTV-bla, beta-lactamase ratio, agonist, 18 h; activation: stronger effect = higher value, percent of dexamethasone control, DMSO zero. An outline of the steps:
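Agonist-mode qHTS: GRE-driven beta-lactamase in HeLa cells exposed 18 h to titrated compounds (up to 92 uM), then CCF4 ratio read after 2 h at RT; Hill-fitted EC50, efficacy relative to 0.1 uM dexamethasone.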

The target is the same in test [3]. The test is described as follows: qHTS assay for small molecule antagonists of glucocorticoid receptor signaling (AID 588533; active = well fitted inhibition curve with a large enough effect in the signal ratio, with a control signal flat, not every such curve was filed as active; the % refers to the signal ratio;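 also: cells stimulated with 2 nM dexamethasone as agonist; % is scaled to controls: 0 for no effect and ±100 for the full control effect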). An outline of the steps: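 Antagonist-mode qHTS: compound titrations added to GRE-bla HeLa cells, then dexamethasone 2 nM final; 18 h, 37 C. CCF4 FRET fluorescence normalized to dexamethasone and DMSO; IC50 from Hill fit.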
For test [4], the target named is Peroxisome proliferator-activated receptor delta (Homo sapiens) (UniProt Q03181). The test is described as follows: qHTS assay for small molecule agonists of peroxisome proliferator-activated receptor delta signaling (AID 588534).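 Also: 0% = DMSO basal wells and 100% = positive control agonist at 10 µM.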 The gist of the method:
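Fluorescence from CCF4 substrate cleavage by beta-lactamase reporter, read 2 hrs at RT, measured agonist activity. Compounds were tested with 18 hrs exposure at 37 C. Concentration-response data fitted to Hill equation.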

Test [5] in a line: qHTS assay for small molecule antagonists of peroxisome proliferator-activated receptor delta signaling (AID 588535; active = well fitted inhibition curve with a large enough effect in the signal ratio, with a control signal flat, not every such curve was filed as active; the % refers to the signal ratio;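 as to max response: cells co-treated with a PPAR-delta agonist as stimulator during compound exposure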). The note with it: HEK293T PPARd-UAS-bla, beta-lactamase FRET ratio, 18 h; 460 nm channel. The gist of the method:
(§1)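 HEK293T PPAR-delta-UAS-bla cells, 4000/well, 2% charcoal/dextran FBS; 5 h 37 C; cpd titration; 18 h 37 C; CCF4 2 h RT; FI 460/530 nm; Hill fit → IC50, efficacy.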

The target in test [6] is Peroxisome proliferator-activated receptor delta (Homo sapiens) (UniProt Q03181). Described as above. The gist of the method: as §1
Test [7] deals with Peroxisome proliferator-activated receptor gamma (Homo sapiens) (UniProt P37231). The test is described as follows: qHTS assay for small molecule agonists of peroxisome proliferator-activated receptor gamma signaling (AID 588536; active = well fitted curve in the direction sought with a large enough effect in the signal ratio, with a control signal flat, not every such curve was filed as active; the % refers to the signal ratio; also: potency is read from the fitted curve at half-maximal effect;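 as to activation: 0% = DMSO basal wells and 100% = rosiglitazone at 2 µM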). An outline of the steps:
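GeneBLAzer PPAR-gamma-UAS-bla HEK293 cells in 1% charcoal/dextran-treated FBS medium were treated 16 h at 37 C with compounds. Beta-lactamase activity was read by CCF4 ratio (460/530 nm). Response was normalized to 2 uM rosiglitazone (100%) and DMSO, then Hill-fitted for EC50 and efficacy.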

Test [8] addresses Retinoic acid receptor RXR-alpha (Homo sapiens) (UniProt P19793). The test can be described thus: qHTS assay for small molecule agonists of retinoid X receptor alpha signaling (AID 588544).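 Also: 0% = DMSO basal wells and 100% = reference agonist.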
In test [9] the target is Thyroid hormone receptor beta (Homo sapiens) (UniProt P10828). The test is described as follows: qHTS assay for small molecule agonists of thyroid hormone receptor beta signaling (AID 588545). An outline of the steps:
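In this cell-based screen, titrated compounds act on HEK 293 cells held in medium with 2% charcoal/dextran FBS, NEAA and pyruvate for 18 hrs at 37 C. Responses are expressed relative to T3 (10 nM) as 100% and basal DMSO as 0%.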

The nature of test [10]: qHTS assay for small molecule antagonists of retinoid X receptor alpha signaling (AID 588546; active = well fitted inhibition curve with a large enough effect in the signal ratio, with a control signal flat, not every such curve was filed as active; the % refers to the signal ratio;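 also: cells stimulated with 9-cis-retinoic acid as agonist; % is scaled to controls: 0 for no effect and ±100 for the full control effect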). The note with it: HEK293T RXRa-UAS-bla, beta-lactamase ratio, antagonist mode; measured here: W530 green channel, cytotoxicity proxy. An outline of the steps:
(§2)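 Beta-lactamase reporter inhibition, read as CCF4 fluorescence ratio (ex 405, em 460/530 nm) after 2 h at RT. HEK293T UAS-bla cells, 2500/well, were stimulated with 9-cis-RA at 500 or 100 nM final alongside test compound for 18 h at 37 C.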

Test [11] has as its target Retinoic acid receptor RXR-alpha (Homo sapiens) (UniProt P19793). The description is as above. The note with it: HEK293T RXRa-UAS-bla, beta-lactamase ratio, antagonist mode. An outline of the steps: as §2
In test [12] the target is Thyroid hormone receptor beta (Homo sapiens) (UniProt P10828). The test is described as follows: qHTS assay for small molecule antagonists of thyroid hormone receptor beta signaling (AID 588547; active = well fitted inhibition curve with a large enough effect in the signal ratio, with a control signal flat, not every such curve was filed as active; the % refers to the signal ratio;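 also: cells stimulated with 0.4 nM T3 agonist during compound exposure; series mostly up to about 77 µM; % is scaled to controls: 0 for no effect and ±100 for the full control effect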). As to conditions: TR-UAS-bla HEK293, beta-lactamase ratio, antagonist mode, 18 h. The gist of the method: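 Inhibition of T3-driven (0.4nM final) beta-lactamase reporter activity was measured over 0.59 nM to 92 uM compound after 18 h at 37 C. The cells were GripTite HEK293 TR-UAS-bla in charcoal/dextran-stripped serum, with CCF4 ratio read-out and IC50 from Hill fits.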

Test [13] in a line: qHTS assay for small molecule activators of the p53 signaling pathway (AID 651743; active = well fitted activation curve with a large enough effect in the signal ratio, not every such curve was filed as active; the % refers to the signal ratio; also: series mostly up to about 92 µM; % of control where 0% means no effect). As to conditions: HCT-116 p53RE-bla, beta-lactamase FRET ratio, 16 h; activation: stronger effect = higher value. The gist of the method:
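Read-out is fluorescence intensity from the LiveBLAzer B/G FRET substrate, added for 2 hours at room temperature after HCT-116 p53RE-bla cells had been incubated with compounds for 16 hours at 37 C.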

Test [14] is described as follows: qHTS assay for environmental chemicals that activate the Aryl hydrocarbon Receptor (AhR) signaling pathway (AID 651777; active = well fitted curve in the direction sought with a large enough effect; an effect the other way counts as inactive or inconclusive; also: % of control where 0% means no effect; nearly all actives have a fitted effect of over 15% in size). The note with it: 1A2-DRE human hepatoma cells, luciferase, 24 h; activation: stronger effect = higher value. An outline of the steps: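 Reporter gene assay: hepatoma cells with DRE/CYP1A2-luciferase, 24 hr compound incubation at 37 C, 5% CO2, luminescence after One-Glo (30 min, RT).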

The target of test [15] is Peroxisome proliferator-activated receptor alpha (Homo sapiens) (UniProt Q07869). The test is described as follows: qHTS assay for small molecule agonists of the peroxisome proliferator-activated receptor alpha (PPARalpha) signaling pathway (AID 651778; active = well fitted curve in the direction sought with a large enough effect; an effect the other way counts as inactive or inconclusive; also: % of control where 0% means no effect). The note with it: PathHunter PPARalpha complementation, chemiluminescence, 6 h; max response: stronger effect = higher value. An outline of the steps:
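Chemiluminescence from complemented enzyme reported PPARalpha activation in cells after 6 hr of compound treatment at 37 C. The detection reagent was incubated for 60 min at room temperature, and compounds were scored as agonists.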

Test [16] in a line: qHTS assay for small molecule agonists of the antioxidant response element (ARE) signaling pathway measured by Nrf2-dependant transcriptional activity (AID 720636; active = well fitted curve in the direction sought with a large enough effect in the repeat runs; an effect the other way counts as inactive or inconclusive; also: potency is read from the fitted curve at half-maximal effect;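 as to activation: HepG2 cells with an ARE-driven luciferase reporter; % of control where 0% means no effect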). The gist of the method:
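Nrf2-dependent transcription is measured in ARE-luc HepG2 cells: compound is applied for 16 hr at 37 C after a 6 hr attachment period, and luciferase activity is quantified by luminescence using ONE-Glo.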

Test [17] can be described thus: qHTS assay for small molecule agonists of the antioxidant response element (ARE) signaling pathway measured by Nrf2-dependant transcriptional activity - cell viability counter screen (AID 720653; active = well fitted curve in the direction sought with a large enough effect in the repeat runs; an effect the other way counts as inactive or inconclusive; also: % is scaled to controls: 0 for no effect and ±100 for the full control effect). As to conditions: ARE-bla HepG2 viability, CellTiter-Glo ATP luminescence, 16 h; max response: stronger effect = lower value. An outline of the steps:
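Cytotoxicity counter screen: intracellular ATP quantified by CellTiter-Glo luminescence in the same ARE-bla HepG2 plates, after 16 h compound exposure and a 2 h beta-lactamase substrate step.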

Test [18] in a line: qHTS assay for cell viability of HEK293 cells (AID 743288; active = well fitted curve in the direction sought with a large enough effect; an effect the other way counts as inactive or inconclusive; also: % is scaled to controls: 0 for no effect and ±100 for the full control effect; nearly all actives have a fitted effect of over 50% in size). The note with it: ATP luminescence (CellTiter-Glo), 18 h; max response: stronger effect = lower value. The gist of the method:
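Environmental chemicals tested in qHTS format against parental HEK293 cells; 18 h treatment, 37 C; read-out ATP luminescence (CellTiter-Glo), 30 min RT development.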

Test [19] can be described thus: qHTS assay for cell viability of the p53RE-bla HCT-116 cell line (AID 743292; active = well fitted curve in the direction sought with a large enough effect; an effect the other way counts as inactive or inconclusive; also: % is scaled to controls: 0 for no effect and ±100 for the full control effect; nearly all actives have a fitted effect of over 55% in size). An outline of the steps:
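ATP-based luminescence, 16 h compound exposure at 37 C, p53RE-bla HCT-116 cells at 4,000/well.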

Test [20] addresses Nuclear receptor subfamily 1 group I member 2 (Rattus norvegicus) (UniProt Q9R1A7). The test is described as follows: qHTS assay for small molecule activators of the rat pregnane X receptor (rPXR) signaling pathway (AID 651751; call rule not given here; also: 0% is about no effect). As to conditions: rPXR reporter cells, luciferase (One-Glo), 24 h.

From PubChem BioAssay (NCATS) come the findings set out here.

Where “and” joins values, the source holds several entries; their conditions need not be identical. Equal values may be shown once. Results filed as inconclusive are left out. Calls of active or inactive are those of the source. Unless noted, calls follow the shape of the full dose curve.

Retinoic acid receptor RXR-alpha (Homo sapiens), sequence (P19793 whole entry, looked up): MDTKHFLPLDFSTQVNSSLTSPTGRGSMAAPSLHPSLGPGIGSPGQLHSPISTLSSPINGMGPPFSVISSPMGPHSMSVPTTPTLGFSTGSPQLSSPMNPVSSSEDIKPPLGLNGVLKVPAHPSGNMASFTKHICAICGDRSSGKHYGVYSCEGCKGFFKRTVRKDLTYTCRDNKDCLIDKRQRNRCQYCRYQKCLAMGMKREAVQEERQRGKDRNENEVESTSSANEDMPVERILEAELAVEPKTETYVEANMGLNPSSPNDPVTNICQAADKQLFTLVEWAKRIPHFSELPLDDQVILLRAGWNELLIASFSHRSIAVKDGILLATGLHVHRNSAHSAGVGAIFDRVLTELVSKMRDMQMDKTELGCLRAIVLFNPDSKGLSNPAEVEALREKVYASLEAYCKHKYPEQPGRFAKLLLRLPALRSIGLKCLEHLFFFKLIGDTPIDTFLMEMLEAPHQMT
Nuclear receptor subfamily 1 group I member 2 (Rattus norvegicus), sequence (Q9R1A7 whole entry, looked up): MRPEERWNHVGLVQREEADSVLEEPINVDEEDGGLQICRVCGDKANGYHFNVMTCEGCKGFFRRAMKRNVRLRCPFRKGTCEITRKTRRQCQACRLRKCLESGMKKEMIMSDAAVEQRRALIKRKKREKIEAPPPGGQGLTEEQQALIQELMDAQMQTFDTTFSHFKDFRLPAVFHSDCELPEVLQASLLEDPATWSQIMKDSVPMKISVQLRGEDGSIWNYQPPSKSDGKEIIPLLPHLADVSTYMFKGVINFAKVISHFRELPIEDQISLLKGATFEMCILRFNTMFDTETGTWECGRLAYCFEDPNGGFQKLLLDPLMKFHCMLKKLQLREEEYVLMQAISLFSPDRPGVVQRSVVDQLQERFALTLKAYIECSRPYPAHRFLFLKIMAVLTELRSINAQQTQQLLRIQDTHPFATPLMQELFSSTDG
Peroxisome proliferator-activated receptor alpha (Homo sapiens), sequence (Q07869 whole entry, looked up): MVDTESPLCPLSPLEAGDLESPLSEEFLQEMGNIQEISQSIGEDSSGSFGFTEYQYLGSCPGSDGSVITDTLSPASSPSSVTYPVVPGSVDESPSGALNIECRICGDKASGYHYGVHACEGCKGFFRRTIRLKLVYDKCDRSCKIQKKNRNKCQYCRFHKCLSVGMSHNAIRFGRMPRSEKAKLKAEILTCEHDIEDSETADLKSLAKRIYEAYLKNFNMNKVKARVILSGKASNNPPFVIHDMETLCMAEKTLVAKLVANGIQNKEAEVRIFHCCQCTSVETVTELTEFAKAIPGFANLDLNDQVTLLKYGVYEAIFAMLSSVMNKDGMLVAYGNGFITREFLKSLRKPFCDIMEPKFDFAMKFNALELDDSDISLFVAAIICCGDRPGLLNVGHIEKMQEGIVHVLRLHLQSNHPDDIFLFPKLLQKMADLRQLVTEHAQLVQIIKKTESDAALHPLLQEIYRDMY
Peroxisome proliferator-activated receptor gamma (Homo sapiens), sequence (P37231 whole entry, looked up): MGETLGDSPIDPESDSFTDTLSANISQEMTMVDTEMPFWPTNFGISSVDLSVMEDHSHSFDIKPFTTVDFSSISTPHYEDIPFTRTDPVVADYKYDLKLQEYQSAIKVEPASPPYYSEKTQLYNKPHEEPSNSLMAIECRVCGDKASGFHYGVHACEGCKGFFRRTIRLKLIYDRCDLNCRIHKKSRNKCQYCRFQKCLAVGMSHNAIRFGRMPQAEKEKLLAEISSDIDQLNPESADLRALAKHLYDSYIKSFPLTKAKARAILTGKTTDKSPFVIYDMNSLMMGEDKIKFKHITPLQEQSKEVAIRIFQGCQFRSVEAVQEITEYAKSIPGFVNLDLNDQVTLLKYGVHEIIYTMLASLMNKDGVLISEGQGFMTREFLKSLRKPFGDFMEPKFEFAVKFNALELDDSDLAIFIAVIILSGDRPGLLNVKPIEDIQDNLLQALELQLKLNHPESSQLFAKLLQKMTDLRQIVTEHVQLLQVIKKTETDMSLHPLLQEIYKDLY
Peroxisome proliferator-activated receptor delta (Homo sapiens), sequence (Q03181 whole entry, looked up): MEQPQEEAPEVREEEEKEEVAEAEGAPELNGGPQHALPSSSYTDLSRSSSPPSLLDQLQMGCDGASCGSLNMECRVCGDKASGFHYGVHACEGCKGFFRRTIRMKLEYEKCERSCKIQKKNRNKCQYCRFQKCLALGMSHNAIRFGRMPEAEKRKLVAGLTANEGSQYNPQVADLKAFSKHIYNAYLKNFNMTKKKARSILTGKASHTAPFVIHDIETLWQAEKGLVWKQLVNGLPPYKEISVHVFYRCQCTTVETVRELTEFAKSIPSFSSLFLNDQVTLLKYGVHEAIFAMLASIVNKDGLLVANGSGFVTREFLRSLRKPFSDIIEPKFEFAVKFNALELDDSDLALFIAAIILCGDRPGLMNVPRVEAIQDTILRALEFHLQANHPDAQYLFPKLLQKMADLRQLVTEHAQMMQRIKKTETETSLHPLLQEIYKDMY
Thyroid hormone receptor beta (Homo sapiens), sequence (P10828 whole entry, looked up): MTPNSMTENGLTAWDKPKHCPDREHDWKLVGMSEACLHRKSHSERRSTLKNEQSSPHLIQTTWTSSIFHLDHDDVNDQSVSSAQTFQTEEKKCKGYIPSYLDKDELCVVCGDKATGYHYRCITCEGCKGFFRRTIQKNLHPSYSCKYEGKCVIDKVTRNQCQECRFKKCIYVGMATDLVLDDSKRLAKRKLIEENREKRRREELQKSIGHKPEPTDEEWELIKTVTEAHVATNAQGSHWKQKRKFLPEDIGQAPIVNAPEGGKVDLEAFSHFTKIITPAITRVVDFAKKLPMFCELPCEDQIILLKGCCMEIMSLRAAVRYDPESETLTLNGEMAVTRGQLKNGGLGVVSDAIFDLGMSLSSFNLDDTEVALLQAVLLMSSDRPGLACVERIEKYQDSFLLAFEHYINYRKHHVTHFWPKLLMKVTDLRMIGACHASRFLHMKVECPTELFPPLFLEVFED
Estrogen receptor (Homo sapiens), sequence (P03372 whole entry, looked up): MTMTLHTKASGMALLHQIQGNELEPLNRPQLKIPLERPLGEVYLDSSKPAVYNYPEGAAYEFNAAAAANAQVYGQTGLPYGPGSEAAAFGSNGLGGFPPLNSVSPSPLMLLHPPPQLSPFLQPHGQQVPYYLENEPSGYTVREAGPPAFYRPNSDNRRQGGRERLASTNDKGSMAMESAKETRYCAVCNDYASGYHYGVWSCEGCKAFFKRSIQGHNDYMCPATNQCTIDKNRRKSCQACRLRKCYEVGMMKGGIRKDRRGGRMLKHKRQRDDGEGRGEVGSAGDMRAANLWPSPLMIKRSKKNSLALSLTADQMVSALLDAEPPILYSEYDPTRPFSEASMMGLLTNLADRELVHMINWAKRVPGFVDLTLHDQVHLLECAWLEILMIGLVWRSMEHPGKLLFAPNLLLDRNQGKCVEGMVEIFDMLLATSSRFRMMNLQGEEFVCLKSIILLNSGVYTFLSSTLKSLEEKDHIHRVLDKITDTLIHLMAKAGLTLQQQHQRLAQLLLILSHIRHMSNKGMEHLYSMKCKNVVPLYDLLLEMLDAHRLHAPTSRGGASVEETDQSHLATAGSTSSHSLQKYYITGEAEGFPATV
Glucocorticoid receptor (Homo sapiens), sequence (P04150 whole entry, looked up): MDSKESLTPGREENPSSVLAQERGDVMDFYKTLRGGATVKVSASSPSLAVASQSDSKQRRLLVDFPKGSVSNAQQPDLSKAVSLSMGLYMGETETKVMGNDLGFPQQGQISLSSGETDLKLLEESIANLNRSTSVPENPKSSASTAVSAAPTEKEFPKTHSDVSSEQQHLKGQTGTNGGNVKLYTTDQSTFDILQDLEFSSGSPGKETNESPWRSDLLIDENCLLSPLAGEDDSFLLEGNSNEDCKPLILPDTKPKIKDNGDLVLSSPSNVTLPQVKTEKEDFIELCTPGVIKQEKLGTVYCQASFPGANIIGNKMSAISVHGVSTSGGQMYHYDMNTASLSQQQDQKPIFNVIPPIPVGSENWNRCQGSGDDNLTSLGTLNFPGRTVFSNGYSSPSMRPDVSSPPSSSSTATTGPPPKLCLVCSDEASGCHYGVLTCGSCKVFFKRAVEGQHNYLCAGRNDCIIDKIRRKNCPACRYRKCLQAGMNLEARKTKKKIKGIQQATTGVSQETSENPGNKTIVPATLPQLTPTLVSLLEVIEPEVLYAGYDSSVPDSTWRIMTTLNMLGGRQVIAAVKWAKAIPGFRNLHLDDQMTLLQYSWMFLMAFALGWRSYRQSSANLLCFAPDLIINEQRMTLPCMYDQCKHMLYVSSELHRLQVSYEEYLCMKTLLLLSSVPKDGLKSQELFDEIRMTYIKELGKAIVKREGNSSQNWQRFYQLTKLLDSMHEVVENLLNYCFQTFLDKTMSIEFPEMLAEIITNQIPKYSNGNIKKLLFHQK

On to `CCOP(=O)(OCC)SCS(=O)(=O)C(C)(C)C`, for which the Potency entry in test [1], in [3], in test [6], in test [7], in test [8] and in [9] was “inactive” throughout. Besides, the Potency entry in test [16] and in test [19] was “inactive” in each case. Also, the figures for the activation in test [2], in test [13] and in test [14] were -1.34% (inactive), 2.21% (inactive) and 2.25% (inactive), respectively. Besides, the result in test [4] was inactive. The max response is -7.9% in [5]; -4.31% in test [10]; 2.18% (inactive) in test [11]; -3.37% (inactive) in [15]; 1.67% (inactive) in test [17]; -4.67% (inactive) in test [18]. Besides, the max response in test [20] is 5.96% (inactive). Further, the activity change % (negative = inhibition) in test [12] is -16.4% (inactive).
Take `COP(=O)(OC)OC(Br)C(Cl)(Cl)Br` (stereo unspecified): the Potency entry in [1], in [6], in test [9] and in test [19] was “inactive” in each case. In test [2], the activation was -8% (inactive). Also, the molecule was classed as inactive in [4]. For the same molecule, the max response in test [5] was -79.2%. The results for the Potency in test [7] and in [16] were 22.4 µM (active) and 68.6 µM (active), respectively. Also, the activity change % (negative = inhibition) in [12] is -62.2% (inactive).
Take `COc1ccc(-c2ccccc2)cc1NNC(=O)OC(C)C`: the Potency result in test [1], in test [3], in test [7], in [9], in [16] and in test [19] was “inactive” in each case. Also, in test [13], the activation was -1.18% (inactive). Moreover, the max response in [15] was -0.526% (inactive); in test [17], -7.29% (inactive); in test [18], -21.9% (inactive); in test [20], -11.3% (inactive).
In the case of `O=C(O)C(F)(F)C(F)(F)C(F)(F)C(F)(F)C(F)(F)C(F)(F)C(F)(F)C(F)(F)F`, the Potency entry in test [1], in test [3], in test [6], in [7], in test [8] and in [9] was “inactive” each time. In addition, the Potency entry in [19] is “inactive”. In addition, the activation in [2] was -0.386% (inactive) and 5.13% (inactive); in [13] it was 1.7% (inactive); in test [14], 2.07% (inactive) and 1.12% (inactive). Besides, the result in test [4] was inactive. Also, the max response in test [5] was -4.97% and -33.9%; in test [10], -12.8% and -2.74%; in test [11], 2.77% (inactive) and -39.3% (inactive); in test [15], -1.46% (inactive) and 5.33% (inactive); in test [18], -7.25% (inactive) and -13% (inactive); in [20], 1.17% (inactive) and 2.66% (inactive). Further, the activity change % (negative = inhibition) in [12] is 1.6% (inactive) and 0.325% (inactive).
On to `CCOP(=O)(OCC)OC(Cl)C(Cl)(Cl)Cl` (stereo unspecified), for which the Potency result in test [1], in test [3], in test [6], in test [8], in test [9] and in test [19] was “inactive” in each case. Moreover, the activation in test [2] is -1.92% (inactive); in [13], -3.88% (inactive); in [14], 2.83% (inactive). The outcome in test [4] was inactive. In addition, the max response is 51.3% in test [5]; -13.7% in test [10]; -17.2% (inactive) in [11]; -2.65% (inactive) in [15]; -17.4% (inactive) in [17]; -7.64% (inactive) in [18]. For the same molecule, the max response in [20] is 2.92% (inactive). The activity change % (negative = inhibition) in [12] is -2.35% (inactive).
Consider `CC(C)(C)[C@@H](O)/C(=C\c1ccc(Cl)cc1Cl)n1cncn1`, for which the Potency result in test [1], in test [3] and in [19] was “inactive” each time. For the same molecule, the activation in test [2] is -11.9% (inactive); in [13] it was -3.2% (inactive). Besides, the outcome in test [4] was inactive. Moreover, the results for the max response in [10] and in test [17] were 18.6% and 6.93% (inactive), respectively. Further, the activity change % (negative = inhibition) in [12] is -11.6% (inactive).
In the case of `CC(C)Oc1cc(-n2nc(C(C)(C)C)oc2=O)c(Cl)cc1Cl`, the Potency entry in test [1], in [3], in test [6], in [9], in [16] and in test [19] was “inactive” each time. Also, the activation was 12% (inactive) in test [2], 0.204% (inactive) in [13] and 0.842% (inactive) in test [14]. Further, the molecule was classed as inactive in test [4]. The max response is 22.7% in test [5], 0.863% (inactive) in test [15], -16% (inactive) in [17] and -26.7% (inactive) in [18]. Besides, in test [12], the activity change % (negative = inhibition) was -6.22% (inactive).
